Structures are written as SMILES. This is part of a sample that, as a whole, favours compounds with a hit. Of some 83,000 tested, about 20% had one in any assay.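 In brief: 96-well plates, 48 h treatment, single concentration, percent growth endpoint.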 Values without a mark were called inactive. The source made the active and inactive calls. How the source made its calls: active means growth percent below 10; inactive means the rest.

Some test systems named below: HCT-15 colon; HT29 colon; SNB-75 CNS; SNB-19 CNS; U251 CNS; PC-3 prostate; SK-MEL-5 melanoma; UACC-62 melanoma; LOX IMVI melanoma; SK-MEL-28 melanoma; SK-MEL-2 melanoma; EKVX NSCLC; SN12C renal; UO-31 renal; TK-10 renal; ACHN renal; CAKI-1 renal; A498 renal; CCRF-CEM leukemia; MOLT-4 leukemia.
Common to all, as to assay: NCI-60 one-dose screen, 48 h (100 = growth as untreated, 0 = no growth, -100 = all killed)
What all share (details): 10 µM unless noted

Consider `O=C(Nc1cccnc1Nc1ccc(Cl)cc1)c1cn(Cc2cccc(Oc3ccccc3)c2)nn1`, for which the growth with HCT-15 colon is 25.6%; with HT29 colon, 27.2%; in the assay on SNB-75 CNS it was 42.1%; with SNB-19 CNS it was 50.1%; in the assay with U251 CNS it was 39.4%; in the assay with PC-3 prostate it was 35%. Further, the growth was 12.6% in the assay on SK-MEL-5 melanoma; 30.6% in the assay on UACC-62 melanoma; 31.1% in the assay with LOX IMVI melanoma; 61.7% in the assay on SK-MEL-28 melanoma; 61.8% with SK-MEL-2 melanoma; 53.5% with EKVX NSCLC. Moreover, the growth was 46.4% with SN12C renal; 31.9% in the assay with UO-31 renal; 82.4% in the assay with TK-10 renal; 55.2% with ACHN renal; 53.6% in the assay on CAKI-1 renal; 26.6% in the assay on A498 renal. The growth with CCRF-CEM leukemia was 39%; with MOLT-4 leukemia, 28.8%.
`C[C@H]1[C@H](C)CC[C@]2(C(=O)NCCNCCN)CC[C@]3(C)C(=CC[C@@H]4[C@@]5(C)CCC(=O)C(C)(C)[C@@H]5CC[C@]43C)[C@H]12`: the growth in the assay with HCT-15 colon was 13.1%; in the assay on HT29 colon, 4.06% (active); in the assay on SNB-75 CNS, 65%; with SNB-19 CNS, 71.6%; in the assay on U251 CNS, -28.6% (active); with PC-3 prostate, 38.5%. In addition, the growth is 85.3% in the assay with SK-MEL-5 melanoma; 77.5% with UACC-62 melanoma; -76.7% (active) in the assay on LOX IMVI melanoma; 81.5% with SK-MEL-28 melanoma; 91.4% with SK-MEL-2 melanoma; 79.4% with EKVX NSCLC. Also, the growth was 68.2% in the assay with SN12C renal; 60.3% in the assay on UO-31 renal; 74% with TK-10 renal; 77.1% in the assay on ACHN renal; 61.5% in the assay with CAKI-1 renal; 75% with A498 renal. The growth was -11.7% (active) with CCRF-CEM leukemia and -9.76% (active) with MOLT-4 leukemia.
For the compound `C#Cc1cccc(Nc2ncnc3cc(NC(=O)CCl)ccc23)c1`, the growth was -67.7% (active) with HCT-15 colon; -65.5% (active) in the assay with HT29 colon; -97.2% (active) in the assay with SNB-75 CNS; -70.8% (active) in the assay on SNB-19 CNS; -88.1% (active) with U251 CNS; -64.9% (active) with PC-3 prostate. Further, the growth was -93.9% (active) in the assay on SK-MEL-5 melanoma; -68.6% (active) with UACC-62 melanoma; -62.7% (active) with LOX IMVI melanoma; -45.1% (active) in the assay on SK-MEL-28 melanoma; -61.5% (active) with SK-MEL-2 melanoma; -45.5% (active) in the assay with EKVX NSCLC. In addition, the growth in the assay on SN12C renal was -78.1% (active); with UO-31 renal, -91.5% (active); with TK-10 renal it was -91.5% (active); in the assay on ACHN renal, -95.9% (active); in the assay with CAKI-1 renal, -82.4% (active); with A498 renal, 20.5%. Besides, the growth in the assay on CCRF-CEM leukemia is -19.4% (active); with MOLT-4 leukemia it was -16.4% (active).
Take `COc1cc2ncnc(Nc3ccc(S(=O)(=O)Nc4nccs4)cc3)c2cc1OCCCN1CCCC1`: the growth in the assay on HCT-15 colon was 101%; in the assay on HT29 colon it was 107%; with SNB-75 CNS, 93.8%; in the assay with SNB-19 CNS, 103%; in the assay on U251 CNS, 101%; in the assay on PC-3 prostate, 100%. The growth with SK-MEL-5 melanoma was 105%; with UACC-62 melanoma it was 97.2%; in the assay with LOX IMVI melanoma it was 98.9%; with SK-MEL-28 melanoma it was 109%; with SK-MEL-2 melanoma it was 114%; in the assay with EKVX NSCLC, 107%. Moreover, the growth in the assay on SN12C renal is 99.9%; with UO-31 renal, 84.9%; in the assay on TK-10 renal it was 123%; with ACHN renal, 108%; with CAKI-1 renal it was 100%; in the assay on A498 renal it was 104%. Further, the growth with CCRF-CEM leukemia was 100%; in the assay with MOLT-4 leukemia it was 104%.
Regarding `CN1c2ccccc2S(=O)(=O)n2c(SCC(=O)Nc3nc4ccc(F)cc4s3)nnc21`, the growth was 119% in the assay on HCT-15 colon; 119% in the assay with HT29 colon; 90.7% with SNB-75 CNS; 107% in the assay on SNB-19 CNS; 127% with U251 CNS; 87.8% with PC-3 prostate. Besides, the growth in the assay with SK-MEL-5 melanoma is 87.2%; in the assay with UACC-62 melanoma it was 96.5%; in the assay with LOX IMVI melanoma, 92.5%; in the assay on SK-MEL-28 melanoma, 127%; in the assay with SK-MEL-2 melanoma, 52.6%; in the assay on EKVX NSCLC, 102%. For the same compound, the growth with SN12C renal is 104%; with UO-31 renal, -65.7% (active); with TK-10 renal, 130%; in the assay on ACHN renal, 96.1%; in the assay on CAKI-1 renal, 97.3%; with A498 renal, 119%. Moreover, the figures for the growth in the assay on CCRF-CEM leukemia and in the assay with MOLT-4 leukemia were 31.1% and 81.9%, respectively.
In the case of `Cc1ccc(OCCOCCOCCOCCOCCOc2ccc(C)n(O)c2=S)c(=S)n1O`, the growth was 29% in the assay with HCT-15 colon; 25.7% with HT29 colon; 24.8% with SNB-75 CNS; 16.7% in the assay on SNB-19 CNS; 12.3% in the assay with U251 CNS; 33.3% in the assay with PC-3 prostate. The growth with SK-MEL-5 melanoma is -32.3% (active); in the assay on UACC-62 melanoma, -13.9% (active); with LOX IMVI melanoma, 3.58% (active); in the assay on SK-MEL-28 melanoma, 33.2%; with SK-MEL-2 melanoma, 15.7%; in the assay with EKVX NSCLC, 13.1%. The growth in the assay on SN12C renal was 8.41% (active); with UO-31 renal it was -26.1% (active); in the assay with TK-10 renal it was 30.2%; in the assay on ACHN renal, 8.16% (active); in the assay on CAKI-1 renal it was 7.97% (active); in the assay with A498 renal, 20.4%. The values for the growth with CCRF-CEM leukemia and in the assay on MOLT-4 leukemia were 1.49% (active) and 2.29% (active), respectively.
Regarding `Nc1c(Br)cc2c(c1Br)Cc1cc([N+](=O)[O-])ccc1-2`, the growth is 104% with HCT-15 colon; 110% in the assay with HT29 colon; 75.3% in the assay with SNB-75 CNS; 94.5% in the assay on SNB-19 CNS; 95.5% with U251 CNS; 87.9% in the assay with PC-3 prostate. Further, the growth in the assay with SK-MEL-5 melanoma is 91.4%; with UACC-62 melanoma it was 89.1%; in the assay on LOX IMVI melanoma it was 102%; in the assay on SK-MEL-28 melanoma, 113%; in the assay on SK-MEL-2 melanoma, 109%; with EKVX NSCLC, 55.3%. The growth is 101% in the assay on SN12C renal; 79.1% in the assay on UO-31 renal; 90.6% in the assay on TK-10 renal; 93.2% with ACHN renal; 98% in the assay with CAKI-1 renal; 114% in the assay on A498 renal. In addition, the growth in the assay with CCRF-CEM leukemia is 95.7%; in the assay on MOLT-4 leukemia, 83.4%.
`COc1ccc(/C=C2\CN(C(=O)C(Cl)Cl)C/C(=C\c3ccc(OC)c(OC)c3)C2=O)cc1OC`: the growth is -38.9% (active) with HCT-15 colon; 10.8% in the assay with HT29 colon; 10.9% in the assay with SNB-75 CNS; 6.34% (active) in the assay with SNB-19 CNS; -17.4% (active) in the assay on U251 CNS; -7.16% (active) in the assay with PC-3 prostate. Besides, the growth in the assay on SK-MEL-5 melanoma was -58.8% (active); in the assay with UACC-62 melanoma, -59.6% (active); with LOX IMVI melanoma, -67.8% (active); in the assay on SK-MEL-28 melanoma, -8.59% (active); with SK-MEL-2 melanoma it was 14.9%; in the assay on EKVX NSCLC, 8.31% (active). In addition, the growth in the assay on SN12C renal was -60.6% (active); with UO-31 renal, -99% (active); in the assay on TK-10 renal it was 22%; with ACHN renal, -82.7% (active); in the assay on CAKI-1 renal, -17.2% (active); in the assay with A498 renal it was -48.2% (active). Moreover, the growth with CCRF-CEM leukemia was 12%; with MOLT-4 leukemia, 5.43% (active).

Values taken from PubChem BioAssay (NCI).
